# Results reported in PubChem BioAssay (Tox21).
# Results filed as inconclusive are left out. Unmarked numbers belong to inactive results. Activity calls are given as the source filed them. Calls come from the whole dose curve; as a rule, active = well fitted inhibition curve with a large enough effect in the signal ratio in the repeat runs (not every such curve was filed as active); inconclusive = weak or mixed curves, or effect the other way; inactive = flat fitted curve, though single readings scatter; the % refers to the signal ratio.
# Assay: cAMP Responsive Elements (CRE) small molecule antagonists, cell-based qHTS assay (AID 1963591)
# Details: CRE-bla HEK293T, beta-lactamase FRET ratio; series mostly up to 92.4 µM; activity change, negative = inhibition: at the top concentration
# Excerpt: U.S. Tox21 Program National Center for Advancing Translational Sciences [NCATS] Division of Preclinical Innovation [DPI] U.S. Environmental Protection Agency [EPA] National Institutes of Environmental Health Sciences [NIEHS] National Toxicology Program [NTP] U.S. Food and Drug Administration [FDA] Tox21 Assay Overview: CREB (cyclic-AMP Responsive Element Binding Protein) is a cellular transcription factor. It binds to certain DNA sequences called cAMP Responsive Elements (CRE) and regulates the transcription of the genes. […] This cell line can be used to find agonists/antagonists of the cyclic AMP signaling pathway. The activation of the report gene under culture conditions can be detected by fluorescence intensity. This cell line has been used to screen the Tox21 10K compound library to […].
# Tox21 Assay Protocol Summary: CRE-bla Hek 293T cells were suspended in assay medium (DMEM containing 10% dialyzed FBS, 0.1 mM NEAA, 1 mM sodium pyruvate and 25 mM HEPES) and dispensed at 2,000 cells/4 uL /well into 1536-well black wall/clear bottom plates using a Multidrop Combi (ThermoFisher Scientific, Waltham, MA) dispenser. After the assay plates were incubated at 37 C/5% CO2 for 18 hrs, 23 nL of compounds dissolved in DMSO, positive controls or DMSO only was transferred to the assay plate by a pintool workstation (Kalypsys, San Diego, CA), followed by addition of 1 […] uL of 1.25uM NKH477 (0.25 uM as final concentration) in assay medium using a Flying Reagent Dispenser (Aurora Discovery, San Diego, CA). The plates were incubated at 37 C and 5% CO2 for 3 hrs. Then 1 uL of LiveBLAzer B/G FRET substrate (Invitrogen, Carlsbad, CA) was added to each well using Bioraptr Flying Reagent Dispenser (FRD, Aurora Discovery, San Diego, CA). The plates were incubated at room temperature for 2 h.
# % is set by controls: 0 for no effect and ±100 for the full control effect.
Structure (SMILES),"activity change, negative = inhibition",Potency
C=CC(=O)OCCOC1C2CCC1C1CC=CC12 (stereo not given),-8.52% [at 18.9 µM],–
Cc1ccc(S(=O)(=O)NC2CCCCC2)cc1,0.311%,–
CCCCSCCCC,-10.4%,–
N#CCC(=O)O,-1.47%,–
COc1ccccc1C=O,-0.351%,–
CC(C)Nc1ccccc1,4.19%,–
CC1CCC(C(C)C)C(O)C1 (stereo not given),–,inactive
CC(C)(C)C(=O)C1C(=O)c2ccccc2C1=O,–,inactive
CCOC(OCC)C(=O)c1ccccc1,4.28%,–
O=S(=O)(O)c1cccc2c(S(=O)(=O)O)cccc12,0.236%,–
CCOCOCC,1.94%,–
CN(C)/N=N/c1nc[nH]c1C(N)=O,2.49% [at 42.4 µM],–
Nc1c(NC/C=C\COc2cc(CN3CCCCC3)ccn2)c(=O)c1=O,-4.15% [at 18.9 µM],–
OC/C=C/CO,3.18%,–
O=C(O)c1ccc([N+](=O)[O-])cc1,–,inactive
C=CC(C)(O)CC/C=C(\C)CCC=C(C)C (stereo not given),8.62%,–
COCC(O)CO (stereo not given),-10.1%,–
CCN(CC#N)c1cccc(C)c1,-16.1%,–
CC1=CC(=O)c2ccccc2C1=O,-1.87% [at 42.4 µM],–
CC(C)(Oc1ccc(CCNC(=O)c2ccc(Cl)cc2)cc1)C(=O)O,–,inactive

Structure (SMILES),"activity change, negative = inhibition",Potency
FC(F)(F)c1ccccc1,-3.15%,–
C1CCCCC1,4.25%,–
CCCc1cc(C(N)=S)ccn1,-6.31% [at 42.4 µM],–
COC(OC)C(C)c1ccccc1 (stereo not given),-0.689%,–
N#CC1(c2ccc(F)cc2)CCC(=O)CC1,4.43% [at 42.4 µM],–
O=C(O)c1cc(=O)c2ccccc2o1,-5.3% [at 42.4 µM],–
Cn1ccnc1,-0.233%,–
CC(C)C(=O)OCCOc1ccccc1,-14.5%,–
NCCN1CCNC1=O,-0.538%,–
CCN(CC)S(=O)(=O)c1ccc(C(=O)O)cc1,-3% [at 42.4 µM],–
CCCCCCc1ccc(-c2ccc(C#N)cc2)cc1,-8.56%,–
Cc1ccc(S(=O)(=O)NC(=O)NC2CCCC2)cc1,-2.99% [at 42.4 µM],–
C[C@H]1C[C@H](O)c2ccsc2S1(=O)=O,-4.42% [at 42.4 µM],–
O=S(=O)(O)CCS,–,inactive
O=C(O)c1cc(C(=O)O)cc([N+](=O)[O-])c1,7.37%,–
CCOC(=O)c1cccc(N)c1,6.26% [at 42.4 µM],–
CC(=O)OCC(=O)[C@@]1(O)CC[C@H]2[C@@H]3CCC4=CC(=O)C=C[C@]4(C)[C@H]3[C@@H](O)C[C@@]21C,2.98% [at 42.4 µM],–
C=C(C)C(=O)NCCCN(C)C,-7.18%,–
O=C(OCCOCCO)c1ccccc1Nc1cccc(C(F)(F)F)c1,14% [at 42.4 µM],–
Cc1ccc(C(C)C)cc1O,-6.31%,–
